Experimental data from the supplement of paper PMC10849652.
Targets with a hit are over-represented here; the source holds about 7,900 in all. About 0.6% of all pairs of compound and target were hits.

Experiments:
Assay in all cases: log2 fold change, soluble protein after heating vs DMSO (PISA); higher = thermal stabilisation; K562 cells, 10 uM, 30 min; active = over 0.2 and 3.5 SD of the protein, either way, in both replicates (recomputed)
[1] = compound: C1=CC=C(C=C1)[C@H](COC2=CC3=C(C=C2)NC(=O)N3)NC(=O)C4=CC=CN(C4=O)CC5=CC(=C(C=C5)F)F
Outline: (§1)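 For each measurement, 10 μM compound was applied for 30 min to K562 cells at 2×10^6 cells/mL. Aliquots were heated for 3 min across 48°C-58°C, pooled, and extracted in PBS with 0.5% NP-40 at 4°C; the supernatant after 21,000xg for 90 min was soluble protein. This was quantified by TMTpro 16plex LC-MS/MS with channel sums equalised, and thermal stability was reported relative to control samples from duplicates, on a log2 fold-change scale.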

[2] = compound: CC1=C(SC2=C1C(=N[C@H](C3=NN=C(N32)C)CC(=O)N)C4=CC=C(C=C4)Cl)C
Outline: as §1

[3] = compound: CC1=C2C(=CC=C1)N=C(N(C2=O)C3=CC=CC=C3C)CN4C=NC5=C(N=CN=C54)N
Outline: as §1

[4] = compound: Cc1sc2c(c1C)C(c1ccc(Cl)cc1)=N[C@@H](CC(=O)OC(C)(C)C)c1nnc(C)n1-2
Outline: as §1

[5] = compound: c1ccc([C@@H]2C[C@H]2NC2CCNCC2)cc1
Outline: as §1

Measured: log2 fold change

MAPK12 (UniProt P53778)
inactive: [1] -0.022 | [2] 0.017 | [3] 0.026 | [4] 0.008 | [5] -0.002

LSS (UniProt P48449)
inactive: [1] -0.077 | [2] 0.059 | [3] 0.127 | [4] -0.018 | [5] 0.087

MFSD1 isoform 6 (UniProt Q9H3U5)
UniProt Q9H3U5, sequence (Q9H3U5 whole entry, looked up): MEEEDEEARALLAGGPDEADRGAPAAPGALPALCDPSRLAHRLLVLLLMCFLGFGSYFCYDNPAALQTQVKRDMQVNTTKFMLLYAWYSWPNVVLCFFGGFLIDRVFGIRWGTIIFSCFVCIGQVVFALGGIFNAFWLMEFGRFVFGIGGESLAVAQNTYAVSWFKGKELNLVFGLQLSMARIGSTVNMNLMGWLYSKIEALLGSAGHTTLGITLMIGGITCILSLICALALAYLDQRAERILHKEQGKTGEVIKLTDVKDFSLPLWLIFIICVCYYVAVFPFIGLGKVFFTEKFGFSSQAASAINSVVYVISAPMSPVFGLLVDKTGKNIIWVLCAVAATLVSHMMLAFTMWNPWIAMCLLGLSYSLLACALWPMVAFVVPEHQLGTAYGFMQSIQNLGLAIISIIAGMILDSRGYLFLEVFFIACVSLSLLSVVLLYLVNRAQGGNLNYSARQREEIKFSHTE
inactive: [1] 0.001 | [2] 0.045 | [3] 0.043 | [4] -0.029 | [5] 0.039

LPCAT3 (UniProt Q6P1A2)
inactive: [1] 0.019 | [2] 0.071 | [3] -0.011 | [4] -0.093 | [5] -0.052

IGF2BP2 (UniProt Q9Y6M1)
inactive: [1] 0.122 | [2] -0.271 | [3] -0.038 | [4] 0.25 | [5] 0.019

LEMD3 (UniProt Q9Y2U8)
inactive: [1] 0.067 | [2] 0.034 | [3] 0.119 | [4] -0.031 | [5] -0.01

MED16 (UniProt Q9Y2X0)
inactive: [1] -0.048 | [2] 0.012 | [3] 0.043 | [4] 0.093 | [5] 0.019

MIF (UniProt P14174)
inactive: [1] -0.101 | [2] 0.016 | [3] 0.015 | [4] -0.083 | [5] 0.004

MFGE8 (UniProt Q08431)
inactive: [1] 0.005 | [2] -0.051 | [3] -0.091 | [4] -0.068 | [5] -0.129

LEMD2 (UniProt Q8NC56)
UniProt Q8NC56, sequence (Q8NC56 whole entry, looked up): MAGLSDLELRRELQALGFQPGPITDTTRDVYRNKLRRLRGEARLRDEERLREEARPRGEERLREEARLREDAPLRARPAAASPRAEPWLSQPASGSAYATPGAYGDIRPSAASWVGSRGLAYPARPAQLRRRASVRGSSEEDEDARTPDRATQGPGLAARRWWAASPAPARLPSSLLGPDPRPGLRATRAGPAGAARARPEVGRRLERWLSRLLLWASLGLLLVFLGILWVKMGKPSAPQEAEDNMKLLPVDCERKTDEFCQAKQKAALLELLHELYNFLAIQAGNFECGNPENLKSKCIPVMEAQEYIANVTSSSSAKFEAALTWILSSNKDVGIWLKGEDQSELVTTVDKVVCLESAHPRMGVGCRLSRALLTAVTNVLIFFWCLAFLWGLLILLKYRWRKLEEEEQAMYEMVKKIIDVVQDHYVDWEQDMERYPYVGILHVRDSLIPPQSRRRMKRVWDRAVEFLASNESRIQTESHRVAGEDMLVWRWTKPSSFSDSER
inactive: [1] -0.031 | [2] 0.136 | [3] 0.114 | [4] -0.017 | [5] 0.005

LMNB1 (UniProt P20700)
UniProt P20700, sequence (P20700 whole entry, looked up): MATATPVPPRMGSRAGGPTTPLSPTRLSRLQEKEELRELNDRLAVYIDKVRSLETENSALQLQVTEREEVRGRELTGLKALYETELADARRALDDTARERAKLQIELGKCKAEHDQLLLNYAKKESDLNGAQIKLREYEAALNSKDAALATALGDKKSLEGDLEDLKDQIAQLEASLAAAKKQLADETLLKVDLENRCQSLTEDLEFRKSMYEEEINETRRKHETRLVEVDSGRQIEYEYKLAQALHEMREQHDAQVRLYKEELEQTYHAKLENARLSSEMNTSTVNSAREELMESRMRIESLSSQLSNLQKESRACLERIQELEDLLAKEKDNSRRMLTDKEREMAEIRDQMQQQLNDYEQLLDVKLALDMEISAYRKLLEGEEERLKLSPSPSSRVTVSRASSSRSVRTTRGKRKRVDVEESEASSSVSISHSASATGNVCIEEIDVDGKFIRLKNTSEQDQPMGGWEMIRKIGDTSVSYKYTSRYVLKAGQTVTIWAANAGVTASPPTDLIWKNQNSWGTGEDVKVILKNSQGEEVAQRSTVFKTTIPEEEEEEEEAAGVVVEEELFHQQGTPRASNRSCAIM
inactive: [1] 0.08 | [2] -0.005 | [3] -0.009 | [4] -0.018 | [5] 0.042

LRPPRC (UniProt P42704)
inactive: [1] -0.312 | [2] -0.059 | [3] 0.257 | [4] -0.031 | [5] -0.05

KDELR2 (UniProt P33947)
UniProt P33947, sequence (P33947 whole entry, looked up): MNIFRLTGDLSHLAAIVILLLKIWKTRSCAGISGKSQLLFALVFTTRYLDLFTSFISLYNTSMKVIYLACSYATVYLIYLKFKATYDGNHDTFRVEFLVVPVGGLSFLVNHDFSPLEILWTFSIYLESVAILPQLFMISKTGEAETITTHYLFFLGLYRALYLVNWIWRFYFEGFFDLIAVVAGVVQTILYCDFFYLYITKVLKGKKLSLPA
inactive: [1] -0.038 | [2] -0.015 | [3] 0.076 | [4] -0.137 | [5] 0.115

KDM5D isoform 3 (UniProt Q9BY66)
UniProt Q9BY66, sequence (Q9BY66 whole entry, looked up): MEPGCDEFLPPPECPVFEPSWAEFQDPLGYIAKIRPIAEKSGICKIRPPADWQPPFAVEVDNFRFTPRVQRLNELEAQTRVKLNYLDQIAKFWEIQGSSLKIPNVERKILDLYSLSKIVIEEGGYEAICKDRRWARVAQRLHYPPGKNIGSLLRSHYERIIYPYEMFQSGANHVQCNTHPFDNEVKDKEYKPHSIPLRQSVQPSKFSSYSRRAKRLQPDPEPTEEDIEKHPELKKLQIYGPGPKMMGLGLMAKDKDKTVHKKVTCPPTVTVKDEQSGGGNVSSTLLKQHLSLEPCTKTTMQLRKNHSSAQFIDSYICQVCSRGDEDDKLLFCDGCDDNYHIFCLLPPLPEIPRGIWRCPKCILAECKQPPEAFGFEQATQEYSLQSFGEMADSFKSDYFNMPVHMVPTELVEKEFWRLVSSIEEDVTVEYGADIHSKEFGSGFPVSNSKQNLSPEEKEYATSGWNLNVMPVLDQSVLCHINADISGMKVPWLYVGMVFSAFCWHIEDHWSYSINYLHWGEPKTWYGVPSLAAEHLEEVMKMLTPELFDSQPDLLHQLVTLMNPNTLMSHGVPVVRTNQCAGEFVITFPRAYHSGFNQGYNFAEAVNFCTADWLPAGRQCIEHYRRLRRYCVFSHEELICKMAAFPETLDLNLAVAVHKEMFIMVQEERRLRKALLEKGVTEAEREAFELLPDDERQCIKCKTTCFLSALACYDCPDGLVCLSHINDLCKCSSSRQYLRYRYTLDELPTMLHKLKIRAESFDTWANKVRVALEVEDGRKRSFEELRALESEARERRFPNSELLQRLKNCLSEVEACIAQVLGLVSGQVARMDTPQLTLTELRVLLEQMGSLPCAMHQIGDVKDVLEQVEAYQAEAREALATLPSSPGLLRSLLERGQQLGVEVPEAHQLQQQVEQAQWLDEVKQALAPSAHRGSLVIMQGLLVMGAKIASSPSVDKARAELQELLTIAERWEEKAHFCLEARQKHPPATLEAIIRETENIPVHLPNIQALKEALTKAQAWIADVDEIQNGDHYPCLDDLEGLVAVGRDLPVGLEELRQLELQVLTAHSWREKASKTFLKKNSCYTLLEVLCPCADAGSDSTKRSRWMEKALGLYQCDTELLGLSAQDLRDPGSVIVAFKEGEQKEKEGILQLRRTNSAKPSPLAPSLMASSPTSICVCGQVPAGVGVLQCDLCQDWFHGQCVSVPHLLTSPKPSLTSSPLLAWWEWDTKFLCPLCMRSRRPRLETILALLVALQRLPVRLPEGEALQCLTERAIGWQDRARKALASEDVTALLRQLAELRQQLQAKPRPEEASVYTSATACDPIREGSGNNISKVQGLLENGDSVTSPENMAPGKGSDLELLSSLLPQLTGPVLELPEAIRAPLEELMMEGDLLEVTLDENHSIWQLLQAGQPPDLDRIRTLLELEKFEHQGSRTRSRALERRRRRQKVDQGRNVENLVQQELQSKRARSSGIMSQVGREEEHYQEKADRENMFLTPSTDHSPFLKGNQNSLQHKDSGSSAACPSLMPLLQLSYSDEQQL
inactive: [1] 0.2 | [2] 0.086 | [3] 0.102 | [4] -0.022 | [5] 0.037

MIEF1 (UniProt Q9NQG6)
UniProt Q9NQG6, sequence (Q9NQG6 whole entry, looked up): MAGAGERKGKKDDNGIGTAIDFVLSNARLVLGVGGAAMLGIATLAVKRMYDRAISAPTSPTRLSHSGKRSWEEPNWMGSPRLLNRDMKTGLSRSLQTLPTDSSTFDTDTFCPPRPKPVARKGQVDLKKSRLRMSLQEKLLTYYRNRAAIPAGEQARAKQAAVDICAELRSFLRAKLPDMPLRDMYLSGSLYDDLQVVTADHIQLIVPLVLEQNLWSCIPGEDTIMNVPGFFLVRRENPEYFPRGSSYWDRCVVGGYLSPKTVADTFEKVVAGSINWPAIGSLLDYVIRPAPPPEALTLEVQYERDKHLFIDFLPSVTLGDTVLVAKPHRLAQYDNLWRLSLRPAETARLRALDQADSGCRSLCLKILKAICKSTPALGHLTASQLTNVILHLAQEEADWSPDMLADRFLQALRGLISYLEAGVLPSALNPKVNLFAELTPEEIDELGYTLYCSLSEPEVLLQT
inactive: [1] -0.043 | [2] 0.053 | [3] 0.047 | [4] -0.024 | [5] -0.054

MAP2K1 (UniProt Q02750)
inactive: [1] -0.01 | [2] 0.033 | [3] 0.099 | [4] -0.015 | [5] 0

KHDRBS1 (UniProt Q07666)
inactive: [1] -0.038 | [2] -0.018 | [3] -0.025 | [4] 0.055 | [5] -0.021

MARCKS (UniProt P29966)
UniProt P29966, sequence (P29966 whole entry, looked up): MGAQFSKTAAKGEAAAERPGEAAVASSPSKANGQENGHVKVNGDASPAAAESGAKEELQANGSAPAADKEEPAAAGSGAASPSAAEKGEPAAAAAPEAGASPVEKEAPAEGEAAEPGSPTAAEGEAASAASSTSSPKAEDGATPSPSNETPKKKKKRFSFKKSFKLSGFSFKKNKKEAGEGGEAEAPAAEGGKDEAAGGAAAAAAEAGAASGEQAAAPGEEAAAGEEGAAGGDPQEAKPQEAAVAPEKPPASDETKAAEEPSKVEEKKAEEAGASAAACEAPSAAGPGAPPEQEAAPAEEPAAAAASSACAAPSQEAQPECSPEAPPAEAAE
inactive: [1] 0 | [2] -0.046 | [3] -0.066 | [4] -0.065 | [5] 0.031

KIF21A isoform 4 (UniProt Q7Z4S6)
inactive: [1] -0.003 | [2] -0.024 | [3] 0.061 | [4] -0.077 | [5] 0.014

ITIH4 (UniProt Q14624)
inactive: [1] -0.088 | [2] 0.015 | [3] 0.089 | [4] -0.133 | [5] -0.006

LRFN1 (UniProt Q9P244)
inactive: [1] -0.069 | [2] 0.183 | [3] 0.042 | [4] -0.02 | [5] -0.411

MAST4 (UniProt O15021)
inactive: [1] -0.081 | [2] 0.037 | [3] 0.061 | [4] -0.002 | [5] -0.041

MARK2 (UniProt E9PC69)
inactive: [1] -0.029 | [2] 0.038 | [3] 0.174 | [4] 0.126 | [5] -0.052

LPIN1 isoform 7 (UniProt Q14693)
UniProt Q14693, sequence (Q14693 whole entry, looked up): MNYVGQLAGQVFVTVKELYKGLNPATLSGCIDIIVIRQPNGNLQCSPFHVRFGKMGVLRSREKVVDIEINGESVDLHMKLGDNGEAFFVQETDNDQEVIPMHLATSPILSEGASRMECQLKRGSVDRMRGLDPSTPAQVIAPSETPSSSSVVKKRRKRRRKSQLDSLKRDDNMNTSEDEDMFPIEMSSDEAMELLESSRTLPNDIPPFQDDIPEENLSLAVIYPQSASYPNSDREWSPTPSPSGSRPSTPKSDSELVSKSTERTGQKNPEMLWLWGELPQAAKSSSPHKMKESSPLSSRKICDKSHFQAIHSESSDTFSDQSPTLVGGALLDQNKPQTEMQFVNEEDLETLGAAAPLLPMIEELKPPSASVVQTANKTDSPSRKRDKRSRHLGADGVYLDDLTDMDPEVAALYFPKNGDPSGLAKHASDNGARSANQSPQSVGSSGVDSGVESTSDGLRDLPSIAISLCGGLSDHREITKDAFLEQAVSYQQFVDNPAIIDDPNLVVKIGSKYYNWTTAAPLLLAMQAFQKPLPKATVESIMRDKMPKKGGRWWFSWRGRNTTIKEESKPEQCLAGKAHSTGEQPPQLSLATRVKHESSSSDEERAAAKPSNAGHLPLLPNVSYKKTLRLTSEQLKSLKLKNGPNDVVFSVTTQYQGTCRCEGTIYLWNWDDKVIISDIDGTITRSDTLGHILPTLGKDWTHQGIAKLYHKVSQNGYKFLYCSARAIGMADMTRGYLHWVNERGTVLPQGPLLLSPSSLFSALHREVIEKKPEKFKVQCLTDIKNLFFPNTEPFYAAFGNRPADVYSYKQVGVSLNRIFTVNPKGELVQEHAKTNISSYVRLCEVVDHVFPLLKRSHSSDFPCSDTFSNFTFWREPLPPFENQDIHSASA
inactive: [1] -0.071 | [2] 0.086 | [3] 0.071 | [4] 0.02 | [5] 0.023
